# FBW7 act – FBW7 E3 ligase activators, primary screen, biochemical, AlphaScreen, human; normalized activity (activation), % at 26.1 µM; F-box/WD repeat-containing protein 7 (Homo sapiens), Q969H0; AlphaScreen FBW7–phospho-cyclin E peptide binding, activator screen; 650,000 compounds, 0.13% hits; in the data active = normalized activity above about 1.9%;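 note: purified mutant Fbw7 with reduced substrate affinity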
# MITF primary – MITF inhibitors, primary screen, biochemical, AlphaScreen, human; AlphaScreen MITF homodimerization, bead proximity signal; inhibition, % at 2.6 µM; Microphthalmia-associated transcription factor (Homo sapiens), O75030; 650,000 compounds, 0.91% hits; in the data active = inhibition above about 50%;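 note: 0% = vehicle wells with protein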
# Target sequence (O75030 whole entry, looked up): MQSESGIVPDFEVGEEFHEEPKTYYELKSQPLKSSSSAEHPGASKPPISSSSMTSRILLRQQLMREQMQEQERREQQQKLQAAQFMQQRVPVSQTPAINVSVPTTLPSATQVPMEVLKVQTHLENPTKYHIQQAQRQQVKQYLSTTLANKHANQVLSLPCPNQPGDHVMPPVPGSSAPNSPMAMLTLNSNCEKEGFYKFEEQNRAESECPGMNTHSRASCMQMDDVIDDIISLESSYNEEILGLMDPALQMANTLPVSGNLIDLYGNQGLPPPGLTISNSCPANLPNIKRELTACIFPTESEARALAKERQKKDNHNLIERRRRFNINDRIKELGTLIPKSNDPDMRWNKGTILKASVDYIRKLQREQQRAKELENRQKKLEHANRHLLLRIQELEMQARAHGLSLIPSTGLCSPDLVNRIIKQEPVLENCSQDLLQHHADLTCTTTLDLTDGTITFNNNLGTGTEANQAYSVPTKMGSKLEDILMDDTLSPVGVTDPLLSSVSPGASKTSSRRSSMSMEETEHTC
# TEAD-YAP block – TEAD-YAP interaction inhibition, primary screen, TEAD-YAP interaction inhibitor project, luminescence, HEK-TIYL cells; TEAD-Gal4/YAP UAS-luciferase luminescence; inhibition, % at 9.12 µM; 640,000 compounds, 1.4% hits; in the data active = inhibition above about 32%;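 note: 0% = median of test compound wells and 100% = reference inhibitor wells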
# GPR151 activ – activators of human GPR151, primary screen, cell-based, PathHunter beta-arrestin, luminescence; 650,000 compounds, 1% hits; PathHunter beta-arrestin GPR151 cells; activation, % at 11.2 µM; AID 1508602, 2020; in the data active = activation above about 4.9%;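 note: 0% = median of compound wells and 100% = cells with positive control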
# GPR151 confirm – GPR151 activators, triplicate retest, confirmation, cell-based, PathHunter beta-arrestin, luminescence; activation, % at 11.2 µM; GPR151 PathHunter beta-arrestin cells, 90 min; % of EA-reagent control over plate median; 6,700 tested, under 10 active; shares compounds with GPR151 activ; AID 1508609, 2020;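 active = mean percent activation across replicates above the confirmation screen cutoff of 4.91%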
# GPR119 counter – GPR119 activators in beta-arrestin cells, counter-screen for GPR151 activator project, cell-based, PathHunter beta-arrestin, luminescence, triplicate. shares compounds with GPR151 activ. 90 min; 0 = compound-well median, 100 = enzyme-acceptor control. activation, % at 11.2 µM. 6,700 compounds, 0.3% hits. AID 1508611, 2020;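 active = mean percent activation in the counterscreen above 29.09%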;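 note: counterscreen on off-target GPR119 to flag nonselective hits from the GPR151 activator screen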
# * marks the source's active call; other numbers are inactive results; · = no result shown; ! = a repeat was not active. The list is not random: actives were taken first. Their share in the collection is about 3.5%.
SMILES,FBW7 act,MITF primary,TEAD-YAP block,GPR151 activ,GPR151 confirm,GPR119 counter
COc1ccccc1C(=O)N/N=C/c1cc(Br)cc(OC)c1O,0,16,-14,0,·,·
Cc1cc(S(=O)(=O)NC2CCCCC2)ccc1OCC(=O)NC(C)C,0,-9,8,1,·,·
COc1ccc(Nc2ncnc3c2cnn3-c2ccc(Cl)cc2)cc1Cl,0,1,-3,11*,-1,-8
Cc1ccc(OCCN2CCNCC2)c(Br)c1,0,47,1,-1,·,·
CC1(C)Cc2nc3sc4c(SCC(=O)N5CCOCC5)ncnc4c3cc2CO1,0,-17,-5,5.9*,0,-9
CCOc1ccccc1Nc1nnc(SCc2cc(C(C)=O)ccc2OC)s1,0,-7,-3,0,·,·
COc1ccc(Cl)cc1NC(=O)N1CCCC(N2CCOCC2)C1 (configuration not stated),0,13,-5,1,·,·
COc1cc(C(=O)N(Cc2nc(-c3ccc(C)cc3)no2)C(C)C)cc(OC)c1OC,0,9,6,8.3*,-2,-18
COCCNc1oc(-c2ccccc2)nc1S(=O)(=O)c1ccc(C)cc1,0,2,-1,6.1*,0,1
O=[N+]([O-])c1cccc(C2SCCN2S(=O)(=O)c2ccc(Br)cc2)c1 (configuration not stated),0,12,5,5.8*,-1,-17
CC(C)C[C@H]1NC(=O)[C@@H]2C[C@H](NC(=O)c3cc(Cl)cc(Cl)c3)CN2C1=O,0,-7,-14,-2,·,·
CCOc1ccc(NC(=O)CN(C2CCCCC2)S(=O)(=O)c2ccccc2)cc1,0,-14,2,6.0*,0,14
COc1ccc(N2C(N)=C(C#N)C(c3ccsc3)C3=C2CCCC3=O)c(OC)c1 (configuration not stated),1,9,16,-1,·,·
Cc1ccccc1C(=O)N1CCC(C(=O)NNC(=O)CC23CC4CC(CC(C4)C2)C3)CC1,0,-3,6,1,·,·
CCOC(=O)C1CCN(S(=O)(=O)c2cc(Cl)c(C)cc2OC)CC1,0,-6,-16,2,·,·
Cn1nnc2c(N3CCN(C(=O)COc4ccc5ccccc5c4)CC3)ncnc21,0,8,3,5.1*,-1,-4
COC(CN1C(=O)C(O)=C(C(C)=O)C1c1ccc(F)cc1)OC (configuration not stated),0,2,-2,1,·,·
CCn1c(=NC(=O)c2ccco2)sc2cccc(OC)c21,0,-2,7,5.0*,0,-2
COc1ccc([N+](=O)[O-])cc1NC(=O)c1ccc(C)o1,0,13,-2,9.7*,0,-6
COc1ccccc1NC(=O)Cn1cnc2sc(C(=O)Nc3nc4c(C)cccc4s3)c(C)c2c1=O,0,26,-16,-1,·,·
O=C(Cc1cccc2ccccc12)N/N=C/c1ccc(O)cc1,0,7,-5,1,·,·
Cc1ccc(C(=O)O)cc1NC(=O)c1cccc(C(=O)Nc2cc(C(=O)O)ccc2C)c1,1,14,1,-1,·,·
CCS(=O)(=O)N1CCCc2cc(NS(=O)(=O)c3cc(C)c(C)cc3C)ccc21,0,17,17,1,·,·
CC(=O)c1ccc(-c2cc(F)cc3c2OC(CNC(=O)CN(C)C)C3)s1 (configuration not stated),0,2,4,5.6*,-1,2
CCOC(=O)c1sc(/N=C/N(C)C)c(C(=O)OCC)c1C,0,1,-9,11*,1,5
SMILES,FBW7 act,MITF primary,TEAD-YAP block,GPR151 activ,GPR151 confirm,GPR119 counter
O=C(c1cccc([N+](=O)[O-])c1)N1CCCc2ccccc21,0,-1,-4,5.0*,1,-1
COc1ccc(C(NC(C)=O)c2cc(Cl)c3cccnc3c2O)cc1 (configuration not stated),0,62*,84*,5.1*,0,-8
O=[N+]([O-])c1ccc(Nc2nc(-c3ccccc3)cs2)cc1,1,23,-36,6.1*,1,15
O=S(=O)(NN=C1CCCCCC1)c1ccccc1,0,3,11,15*,-1,-6
Cc1cccc(-n2nnnc2C(c2ccccc2)N2CCOCC2)c1 (configuration not stated),0,6,12,8.5*,1,11
Cc1cc(CN(C)C(=O)CC2(c3ccccc3C)CC(=O)N(Cc3cccnc3)C2=O)n[nH]1 (configuration not stated),0,-5,-9,1,·,·
CC1CCCN(C(=O)CO/N=C/c2cccs2)C1 (configuration not stated),0,14,3,-1,·,·
CC(=O)Nc1cccc(C(=O)Nc2ccc(C)cc2)c1,0,-2,-59,-3,·,·
Cc1ccc(-c2nc3ccccc3c(=O)n2NC(=O)c2ccco2)cc1C,0,-12,-1,5.4*,0,5
O=C(c1cccc(F)c1)N1CCN(Cc2cccc(Br)c2)CC1,0,50,11,0,·,·
CC1CCCC(NC(=O)c2ccc(CNS(=O)(=O)c3ccc(F)cc3)cc2)C1C (configuration not stated),0,-3,-5,6.3*,0,-10
COc1ccc(C(=O)NCCOc2cc(C)cc(C)c2)cc1OC,0,12,11,-1,·,·
COc1ccc(OC)c(CN2CCN(Cc3ccc(OC)c(OC)c3OC)CC2)c1,0,32,-5,-1,·,·
Cc1ccc(N(CC(=O)NCCC(C)C)C(=O)CCC(=O)Nc2ccccn2)cc1,0,6,-1,6.3*,1,-1
COc1ccc(-c2nc(Nc3ccc(N4CCOCC4)cc3)c3ncn(Cc4ccc(C(F)(F)F)cc4)c3n2)cc1,0,-1,9,12*,0,-7
Cn1cc(-c2ccc3nc(Nc4ccc(-n5cnc(N6CCOCC6)n5)cc4)ncc3c2)cn1,0,36,-8,0,·,·
CC1=C(C(N)=O)C(c2cccnc2)n2nc(SCc3ccccc3)nc2N1 (configuration not stated),0,12,7,0,·,·
O=c1c2ccccc2nc(SCc2ccc(Cl)cc2)n1Cc1ccc2c(c1)OCO2,0,-3,-5,0,·,·
CC(=O)c1cccc(NC(=O)C(C)NS(=O)(=O)c2ccc(F)cc2)c1 (configuration not stated),0,-4,-7,6.3*,1,5
COc1ccc(OCC(=O)NCCSc2ccccc2)cc1,0,1,-22,10*,0,7
CC(=O)OCC1=C(C(=O)O)N2C(=O)[C@@H](NC(=O)Cc3cccs3)[C@H]2SC1,0,-9,-3,19*!,1,4
CCOC(=O)c1cc(-c2ccccc2)oc1CN1CCOCC1,0,19,7,8.9*,0,8
c1ccc(-c2noc(CCC3CCCC3)n2)cc1,0,1,0,12*,-1,-8

# Compound activity deposited in PubChem by The Scripps Research Institute Molecular Screening Center.
